We go through 29 compounds from PubChem BioAssay (NCI).

Compounds without any hit were thinned out: in the full panel of roughly 83,000, 20% have a hit.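 Interpretation: 100, growth as untreated; towards 0, rising growth inhibition; 0, no net growth; 0 to -100, cell death. Compounds scoring below 10 were considered active.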 A number with no mark means an inactive call. The source made the active and inactive calls.

The subject of this assay is DU-145 prostate. The assay can be described thus: NCI-60 one-dose screen, 48 h (100 = growth as untreated, 0 = no growth, -100 = all killed). The settings on record: 10 µM.
In the case of `CCN1CCN(CCC(=O)Nc2cccc(-n3cc(-c4ccncc4)c(-c4ccc(Cl)c(OC)c4)n3)c2)CC1`, the growth was 12.4%.
For `O=C1/C=C/[C@@H](O)[C@@H]2C[C@@H](O)C[C@H]2/C=C/CCC[C@H](C(F)(F)F)O1`, the growth was 28.2%.
For the compound `CC[C@@H](C(=O)[C@@H](C)[C@@H](O)[C@H](C)[C@@H]1O[C@@H]([C@@H](CC)C(=O)N(CC)CC)CC[C@@H]1C)C1O[C@]2(C=CC(=O)[C@]3(CC[C@@](C)([C@H]4CC[C@](O)(CC)[C@H](C)O4)O3)O2)[C@H](C)C[C@@H]1C` (some centres undefined), the growth is 68.5%.
On to `COc1ccc(-c2cc(-c3ccc(Cl)cc3)nc(SCCCCCCC(=O)NO)n2)cc1OC`, for which the growth is 82.4%.
For `N#CCc1csc(Cc2ccccc2)n1` the value was 108%.
With `CC(C)(C)OC(=O)CN1CCc2c(sc3ncnc(N/N=C/c4ccccc4Br)c23)C1`, the growth is 94.6%.
In the case of `CC(CN(C)C)Oc1ccccc1NC1=C(Cl)C(=O)C(Nc2ccccc2OC(C)CN(C)C)=C(Cl)C1=O` (centres undefined), the growth is -99.3% (active).
Regarding `Nc1ccn(Cc2nnc(CCC(=O)c3nc4ccccc4[nH]3)o2)c(=O)n1`, the growth is 98.4%.
In the case of `CC(C)(C)OC(=O)CN1CCc2c(sc3ncnc(N/N=C/c4cccc5ccccc45)c23)C1`, the growth is 66.4%.
The figure for `CCOC(=O)c1cc(C(=O)c2ccc(Cl)cc2)n2ccc(-c3cc[n+](CC(=O)c4ccc(OC)cc4)cc3)cc12` is 30.3%; for `NS(=O)(=O)Oc1ccc(NC(=O)C2CCCCCC2)cc1` it is 117%; for `NNC(=O)Oc1c(Cl)cc(Cl)cc1[N+](=O)[O-]` it is 103%.
Regarding `O=C1c2ccccc2C(=O)c2c1ccc(C(Br)Br)c2[N+](=O)[O-]`, the growth was 59.4%.
Regarding `COc1ccc(NC(=O)C2CC3C=CC2C3)c([N+](=O)[O-])c1` (centres undefined), the growth was 110%.
As to `CC[C@@H](C(=O)[C@H](C)[C@H](O)[C@@H](C)[C@H]1O[C@H]([C@@H](CC)C(=O)N(CC)CC)CC[C@H]1C)C1O[C@]2(C=C[C@@H](O)[C@]3(CC[C@@](C)([C@H]4CC[C@](O)(CC)[C@H](C)O4)O3)O2)[C@H](C)C[C@@H]1C` (some centres undefined), the growth is 55.1%.
For `COc1cc(-c2nn(-c3cccc(NC(=O)NCCNC(=O)c4cccc(C(F)(F)F)c4)c3)cc2-c2ccncc2)ccc1Cl` the value was 48.9%; for `O=C(O)c1cc([N+](=O)[O-])ccc1Oc1ccccc1`, 104%; for `CCOC(=O)c1cc(C(=O)c2cc(OC)c(OC)c(OC)c2)n2nc(C)ccc12`, 21.1%.
Turning to `CC[C@@H](C(=O)[C@@H](C)[C@@H](O)[C@H](C)[C@@H]1O[C@@H]([C@@H](CC)C(=O)O)CC[C@@H]1C)C1O[C@]2(C=CC(=O)[C@]3(CC[C@@](C)([C@H]4CC[C@](O)(CC)[C@H](C)O4)O3)O2)[C@H](C)C[C@@H]1C` (some centres undefined), the growth was 48%.
As to `Cc1ccc(S(=O)(=O)N(C)CCCCCC(=O)O)cc1`, the growth was 102%.
For `COc1ccc(C2=Cn3c(CCC(=O)c4nc5ccccc5[nH]4)nnc3SC2)cc1` the value was 97.7%.
For `CCCN(CCC)C(=O)[C@H](CC)[C@@H]1CC[C@@H](C)[C@@H]([C@H](C)[C@@H](O)[C@@H](C)C(=O)[C@H](CC)C2O[C@]3(C=C[C@@H](O)[C@]4(CC[C@@](C)([C@H]5CC[C@](O)(CC)[C@H](C)O5)O4)O3)[C@H](C)C[C@@H]2C)O1` (some centres undefined) the value was 31.5%; for `OCC1OC(n2cnc3c(NCc4ccco4)ncnc32)C(O)C1O` (centres undefined), 4.25% (active); for `CC[C@@H](C(=O)[C@H](C)[C@H](O)[C@@H](C)[C@H]1O[C@H]([C@@H](CC)C(=O)O)CC[C@H]1C)C1O[C@]2(C=C[C@@H](O)[C@]3(CC[C@@](C)([C@H]4CC[C@](O)(CC)[C@H](C)O4)O3)O2)[C@H](C)C[C@@H]1C` (some centres undefined), 51.3%.
As for `O=C(/C=C/c1cccc(B(O)O)c1)c1cccc(B(O)O)c1`, the growth is -69.4% (active).
As for `Cc1ccc(Cl)cc1NC(=O)CCl`, the growth is 99.8%.
With `COc1cc(/C=C/c2cc(/C=C/c3ccc(O)c(OC)c3)nc(N)n2)ccc1O`, the growth is 13%.
For the compound `C/C(=N\O)c1ccc(NC(=O)CSc2nnc(-c3ccccc3)n2-c2ccccc2)cc1`, the growth is 90.6%.
The figure for `O=C(NCCCNS(=O)(=O)c1ccc(Cl)cc1)Nc1ccc(-n2cc(-c3ccncc3)c(-c3ccc(Cl)c(O)c3)n2)cc1` is 46.6%.
